Structures are written as SMILES. The list shows a part of the results. Unmarked numbers belong to inactive results. The source made the active and inactive calls. No stated cut-off is given here; in the data, active means response above about 24%; inactive means the rest.

The test is described as follows: V-ATPase regulators in yeast, one dose – S. cerevisiae, pH-sensitive GFP, second cherry-pick, confirmation (AID 602197).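 Further: plate controls were vehicle wells for no effect and positive control wells for full effect.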 Conditions: S. cerevisiae pHLuorin cytosolic pH, V-ATPase proton transport; at 10 µM; hits give high values.
Take `CCCc1cc(=O)[nH]c(SCc2ccc(C#N)cc2)n1`: the response is 1.04%. In the case of `O=C(O/N=C(/c1ccccc1)c1ccncc1)c1ccccc1[N+](=O)[O-]`, the response is 4.81%. In the case of `COC(=O)COc1ccc2c(=O)c(Oc3ccccc3Br)coc2c1` it was -1.59%; in that of `Cc1cc(CO)nn1-c1ccc([N+](=O)[O-])cc1`, 2.63%; in that of `COc1ccc2nc(N3CCN(C(=O)c4ccc([N+](=O)[O-])o4)CC3)sc2c1`, 36% (active).

Consider `Nc1ccc(C(=O)NCc2ccccc2)cc1`, for which the response was -2.67%. The figure for `O=C(C1=C[C@H](C2CC2)C[C@H](OCc2ccc(CO)cc2)O1)N1CCN(Cc2ccccc2)CC1` is 1.94%; for `COc1ccc(/C=N/NC(=O)c2cccc(C(F)(F)F)c2)cc1` it is -3.87%; for `CCOC(=O)Cn1c(-c2cccnc2Cl)nc2ccccc21` it is 1.29%.

With `COc1ccccc1CNC(=O)COC(=O)c1sc(C)nc1C`, the response was 1.62%. In the case of `COc1ccc(CCN2C(=O)N(c3ccc(OC)cc3)C(=O)C2CC(=O)Nc2ccc(OC)cc2)cc1` (centres undefined) it was -1%. In the case of `OCc1nc(CO)n(Cc2ccccc2)n1` it was -7.16%; in that of `Cc1ccc(C(=O)Nc2nc3ccc(Cl)cc3s2)o1`, -0.02%; in that of `O=S(=O)(c1ccc(-c2ccno2)s1)N1CCCCC1`, -6.9%. For `COC(=O)c1c(-c2ccc(C)cc2)csc1N`, the response was 0.92%. The figure for `CCCCNc1ccc(C(=O)Nc2cccc(C)n2)cc1[N+](=O)[O-]` is 2.43%; for `Cc1occc1C(=O)Nc1nnc(C2CCCCC2)s1` it is 3.1%.

As for `N#C/C(C(=O)N1CCOCC1)=C1/SC(Cc2ccc(F)cc2)C(=O)N1c1ccccc1` (centres undefined), the response was 5.79%. In the case of `Cc1ccnc(SCC(=O)Nc2cccc(S(=O)(=O)N3CCOCC3)c2)n1`, the response is 0.72%. In the case of `CCc1ccc(CNC(=O)CCc2nc(-c3cccs3)no2)cc1` it was 2.27%; in that of `CCC(=O)c1ccc(OCC(=O)Nc2ccc(N3CCCCC3)cc2)cc1`, -1.55%. In the case of `CCOC(=O)COc1cc(O)c2c(=O)cc(-c3ccccc3)oc2c1` it was -3.04%. As to `O=C(COC(=O)c1ccccc1Br)Nc1nnc(-c2ccccc2)o1`, the response is 3.01%. The figure for `COc1cccc(OC)c1C(=O)OCC(=O)/C(C#N)=C(\C)N` is -0.01%.
